# Assay results from the supplement of paper PMC6555819.
# Legend:
# Assay in all cases: PBM binding z-score (relative to random genomic background probes); higher = stronger binding; sequences stand for … in GC…GCGATTGACAGCGTAGAATGAAGG
# [1] = system: RARb homodimer (NR concentration 270 nM)
# How it was run: (§1)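 Antibodies against each partner of ligand-free nuclear receptor dimers (one per run) detected binding on custom Agilent 4×180K protein-binding microarrays after 1 h incubation. The double-stranded probes had 34-nt variable regions carrying direct-repeat seeds, single-nucleotide variants, half-site ablations and random human genomic background sequences. Binding z-scores, from regression-normalized fluorescence, use the random background probes as reference.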
# [2] = system: RARg:RXRa (NR concentration 270 nM, RXRa partner concentration 90 nM)
# How it was run: as §1
# [3] = system: RARg homodimer (NR concentration 270 nM)
# How it was run: as §1
# [4] = system: RXRa DBDmut IVT, anti-RXR (DBD mutation: RXRa K156A/R161A, NR concentration 90 nM)
# How it was run: as §1
# [5] = system: RXRa homodimer (NR concentration 180 nM)
# How it was run: as §1
# [6] = system: THRa:RXRa (NR concentration 90 nM, RXRa partner concentration 90 nM)
# How it was run: as §1
# [7] = system: THRa homodimer (NR concentration 90 nM)
# How it was run: as §1
# [8] = system: VDR homodimer (NR concentration 270 nM)
# How it was run: as §1
Sequence,PBM binding z-score [1],PBM binding z-score [2],PBM binding z-score [3],PBM binding z-score [4],PBM binding z-score [5],PBM binding z-score [6],PBM binding z-score [7],PBM binding z-score [8]
TCATATAGGCAAAGGTGAAAGTCGAACGATATGA,1.42,1.59,1.08,0.694,2.3,1.22,-0.37,-0.123
GCTGCGAGGTCAGGTTGGTCAGCTAACGGGTACG,3.93,4.9,5.27,3.04,4.52,3.7,2.31,2.88
AATACAGTGTCATCGTAGGCCAGAGTACGCACAG,0.72,0.907,1.24,0.561,0.84,1.81,-0.754,0.395
TTACCAAGGTGAGCTGTGGTCGTTGATCCAACTC,0.173,0.108,-0.154,-0.592,0.152,1.78,-0.136,-0.783
AGAACGAGGGCACGTTGAGTTGATAGCAGAGTAG,1.28,1.84,1.95,1.8,1.36,1.82,0.141,2.13
CGGACTAGGTCATTGACAGGACAGTGAATAGTAA,2.48,4.64,4.39,2.41,2.38,2.85,0.733,1.23
TCATATAGGTAAAAGGGGAAAGTCGGTGTGGTAA,0.789,0.447,0.236,1.95,1.19,0.512,0.383,0.386
TGTCACAGTTCAAAGGTAACGTAAGTATCCACAC,1.81,3.57,2.54,2.93,4.82,2.74,-0.0814,2.33
ATCTTTAGGTAAAGATAGTTCAGTGAATGCAAAT,0.997,0.713,0.798,0.388,0.298,1.23,0.203,0.742
AGTCAAAGTTCACAAGGTAACGTAAGATTCAGCT,3.97,5.73,6.02,4.32,4.74,3.06,0.961,3.66
AGACTGAGGTTATACGTAGATCAGGGAAGAAAGT,0.864,1.64,1.03,1.44,2.09,2.01,0.684,0.49
CCTAACGGGTCAAGGTTATAGCACGGGTGGTACG,3.19,4.47,4.4,0.639,4.35,2.8,0.625,1.37
ACTTACGGGTCAACGAGATTATAGCACGCGTATA,2.96,5.12,4.89,2.05,5.72,2.67,0.499,1.35
ACTAGTTCGTCAGCTGAGGTCACACACAATTCGG,4.27,4.08,3.93,3.38,4.37,4.66,5.07,4.73
CCGACTGGGCCAAGGTCATTGATCAGTCAAAGCA,3.28,3.72,3.11,1.4,3.09,3.46,2.09,3.33
CCTACTAGGTCAATGGTCAGCTAAAGCAGCTCGC,3.28,3.39,4.16,1.71,2.26,2.47,0.868,0.437
CAGCCTAGGTCATGGCCAGTATAGGAGGAACGTT,3.01,4.38,4.94,1.17,3.32,2.93,0.965,0.197
ATCTCTAGGTAACAAGTTCAGTGAAAGAGAGGAC,1.78,1.52,1.61,1.06,0.955,1.68,0.986,3.36
GCTAGTTGGTTAGTAAAAGGTCACACACCGGTCG,4.86,4.87,4.08,0.675,5.33,3.66,2.08,1.85
